Screening results as filed in PubChem.
Hits are enriched below; roughly 12% of the tested compounds scored in any of these assays.
G9a block: blocks human histone lysine methyltransferase G9a; Q96KQ7; G9a H3K9 monomethylation, AlphaScreen, 2 h; Potency, µM (highest dose often 102 µM), for inactives: at the highest dose activity, negative = inhibition, actives largely listed as inhibitors; hit rate 8.8% among 350,000; AID 504332; note: % is set by controls: 0 for no effect and ±100 for the full control effect; nearly all actives have a fitted effect of over 75% in size
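G9a (20 nM) was preincubated 15 min with compound, then reacted 2 h at room temperature with 500 nM biotin-H3K9 peptide and 20 µM SAM. Monomethyl-H3K9 detected by AlphaScreen using anti-H3K9me1 antibody.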
JMJD2A Tudor inh: inhibitors of human JMJD2A Tudor domain | O75164 | AlphaScreen JMJD2A-Tudor / H3K4me3 peptide binding | Potency, µM (highest dose often 114 µM), for inactives: at the highest dose activity change, negative = inhibition, hits mostly inhibitors | hit rate 4.4% among 390,000; note: % is set by controls: 0 for no effect and ±100 for the full control effect; nearly all actives have a fitted effect of over 50% in size
Sfp inh: Sfp phosphopantetheinyl transferase inhibition | Q9F4F7 | Biochemical Sfp PPTase activity, qHTS | Potency, µM, for inactives: largest response in the series, negative = inhibition, usual class: inhibitors | hit rate 3.5% among 310,000;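 note: the enzyme is Sfp with the accession as filed and its product quenches rhodamine fluorescence; 0% = enzyme reaction without inhibitor and -100% = no enzyme wells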
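With Hepes-Na pH 7.6 buffer containing 10 mM MgCl2, Sfp (15 nM) modified BHQ-2-YbbR (12.5 uM) using rhodamine-CoA (5 uM). Two reads 30 minutes apart at 525/598 nm yielded each well's rate.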
BAZ2B inh: inhibitors of human BAZ2B bromodomain | Potency, µM (series often up to 114 µM), without a hit: top-dose activity change, negative = inhibition, actives largely listed as inhibitors | hit rate 4.4% among 360,000 | Q9UIF8 | AlphaScreen BAZ2B-H3K14Ac peptide displacement; note: % is set by controls: 0 for no effect and ±100 for the full control effect; nearly all actives have a fitted effect of over 60% in size
Target sequence (Q9UIF8 whole entry, looked up): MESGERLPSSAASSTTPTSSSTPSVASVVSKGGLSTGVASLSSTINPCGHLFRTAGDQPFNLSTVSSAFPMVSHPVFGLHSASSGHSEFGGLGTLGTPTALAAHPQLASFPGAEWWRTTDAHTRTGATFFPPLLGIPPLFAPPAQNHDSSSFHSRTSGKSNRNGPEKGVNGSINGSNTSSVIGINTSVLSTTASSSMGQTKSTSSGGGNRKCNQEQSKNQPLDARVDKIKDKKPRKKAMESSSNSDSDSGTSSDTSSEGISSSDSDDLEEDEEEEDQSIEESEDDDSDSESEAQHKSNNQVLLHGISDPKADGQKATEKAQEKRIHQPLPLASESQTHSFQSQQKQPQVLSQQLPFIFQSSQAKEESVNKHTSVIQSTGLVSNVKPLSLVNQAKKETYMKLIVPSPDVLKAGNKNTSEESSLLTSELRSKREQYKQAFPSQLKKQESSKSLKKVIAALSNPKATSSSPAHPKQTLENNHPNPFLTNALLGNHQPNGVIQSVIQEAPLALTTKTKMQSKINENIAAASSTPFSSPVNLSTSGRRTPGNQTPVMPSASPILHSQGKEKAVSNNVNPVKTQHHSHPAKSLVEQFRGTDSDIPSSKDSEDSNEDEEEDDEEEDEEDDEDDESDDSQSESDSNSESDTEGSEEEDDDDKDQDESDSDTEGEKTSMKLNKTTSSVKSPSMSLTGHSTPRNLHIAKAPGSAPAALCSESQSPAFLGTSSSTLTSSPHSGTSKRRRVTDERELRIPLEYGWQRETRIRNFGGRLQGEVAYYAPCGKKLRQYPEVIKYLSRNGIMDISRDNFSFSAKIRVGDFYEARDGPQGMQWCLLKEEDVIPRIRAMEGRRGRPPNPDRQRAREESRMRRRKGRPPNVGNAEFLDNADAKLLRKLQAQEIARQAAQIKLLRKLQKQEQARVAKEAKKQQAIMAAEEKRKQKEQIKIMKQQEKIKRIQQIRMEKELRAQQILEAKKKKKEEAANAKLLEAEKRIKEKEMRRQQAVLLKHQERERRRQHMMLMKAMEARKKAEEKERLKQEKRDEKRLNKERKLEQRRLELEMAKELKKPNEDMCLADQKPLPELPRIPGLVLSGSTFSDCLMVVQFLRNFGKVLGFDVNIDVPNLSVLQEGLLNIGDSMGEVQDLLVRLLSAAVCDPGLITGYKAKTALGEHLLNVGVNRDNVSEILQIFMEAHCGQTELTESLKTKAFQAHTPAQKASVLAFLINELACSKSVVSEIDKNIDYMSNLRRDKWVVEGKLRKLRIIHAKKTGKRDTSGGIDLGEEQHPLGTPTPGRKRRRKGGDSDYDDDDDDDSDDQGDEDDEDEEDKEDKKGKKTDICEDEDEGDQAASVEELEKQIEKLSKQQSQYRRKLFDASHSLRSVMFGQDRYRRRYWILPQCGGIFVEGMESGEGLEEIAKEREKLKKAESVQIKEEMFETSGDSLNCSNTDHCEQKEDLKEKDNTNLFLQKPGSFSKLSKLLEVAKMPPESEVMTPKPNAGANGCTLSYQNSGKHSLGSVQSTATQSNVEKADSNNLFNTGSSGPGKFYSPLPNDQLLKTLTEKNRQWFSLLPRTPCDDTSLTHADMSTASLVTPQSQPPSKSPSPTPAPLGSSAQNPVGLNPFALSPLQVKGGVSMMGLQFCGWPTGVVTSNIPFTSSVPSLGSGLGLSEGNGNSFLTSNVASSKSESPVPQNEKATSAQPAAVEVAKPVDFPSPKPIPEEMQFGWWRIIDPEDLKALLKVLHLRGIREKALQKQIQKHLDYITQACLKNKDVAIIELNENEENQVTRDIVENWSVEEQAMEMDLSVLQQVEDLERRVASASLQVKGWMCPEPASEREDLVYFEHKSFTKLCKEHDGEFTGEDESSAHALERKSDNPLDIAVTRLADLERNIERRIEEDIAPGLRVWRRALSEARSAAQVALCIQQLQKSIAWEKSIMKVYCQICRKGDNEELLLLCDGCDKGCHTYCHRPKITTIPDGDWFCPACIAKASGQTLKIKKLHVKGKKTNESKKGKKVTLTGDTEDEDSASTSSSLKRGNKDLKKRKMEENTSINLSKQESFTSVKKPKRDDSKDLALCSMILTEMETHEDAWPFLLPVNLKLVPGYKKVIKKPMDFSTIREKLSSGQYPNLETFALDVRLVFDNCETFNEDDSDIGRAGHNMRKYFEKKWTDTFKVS
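Inhibition is scored as reduced AlphaScreen emission. The BAZ2B/b-H3(5-23)K14Ac complex (50 nM each) in PBS pH 7.4, 0.01% Tween-20 meets compound (up to 110 uM) for 30 min at RT before bead addition.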
PLK1 PBD inh: inhibitors of human PLK1 polo-box domain binding; hit rate 2.8% among 360,000; Potency, µM, for the others: max response, negative = inhibition, actives largely listed as inhibitors; P53350; AID 720504; Plk1 PBD binding of FITC phosphopeptide, fluorescence polarization; note: series mostly up to about 57 µM; % is set by controls: 0 for no effect and ±100 for the full control effect; nearly all actives have a fitted effect of over 65% in size
HP1b binding inh: HP1-beta chromodomain-methylated histone interaction inhibition; AID 540317; hit rate 0.56% among 390,000; AlphaScreen HP1-beta / biotin-H3K9me3 peptide binding; Potency, µM (titrated, usually from 114 µM), without a hit: at the top dose activity change, negative = inhibition, most hits filed as inhibitors; note: nearly all actives have a fitted effect of over 70% in size
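HP1-beta protein (50 nM final) preincubated 30 min at room temperature with biotinylated H3(1-18)K9me3 peptide (50 nM) in PBS pH 7.4, 0.01% Tween-20, then compound added for 30 min. AlphaScreen streptavidin donor/nickel chelate acceptor beads (10 ug/mL final), 30 min dark, luminescence read.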
* = called active by the depositor; ! = not confirmed by another sample; [ ] = remark or other dose. Calls come from the whole dose curve; as a rule, active = well fitted curve in the direction sought with a large enough effect; inconclusive = small, poorly fitted or top-dose-only effect, or another doubt; inactive = no such curve, though single readings can be large; an effect the other way counts as inactive or inconclusive. Potency is the fitted concentration of half-maximal effect.

CC1(C)OC(c2ccccc2)=C/C(=C/C=C2C(=O)NC(=S)NC2=O)O1 was read as G9a block 10µM*, JMJD2A Tudor inh inconclusive, Sfp inh 39.8µM*, BAZ2B inh 10µM*, PLK1 PBD inh 8.1% and HP1b binding inh 11.2µM*.
For C[C@@H](C1CC[C@@]2(O)C3=CC(=O)[C@@H]4C[C@@H](O)[C@@H](O)C[C@]4(C)[C@H]3CC[C@]12C)[C@H](O)CCC(C)(C)O (some centres not stated) the results were JMJD2A Tudor inh -5.5%, Sfp inh 1.9% and HP1b binding inh 63.8%.
Screening COc1ccccc1N1CCN(C2CCN(C(=O)c3cccs3)CC2)CC1 returned G9a block 28.2µM*, JMJD2A Tudor inh 7.08µM*, Sfp inh -11.2%, BAZ2B inh -34.3%, PLK1 PBD inh -0.3% and HP1b binding inh -52.5%.
CCc1ccc(CNCCc2c[nH]c3ccccc23)cc1 was read as G9a block inconclusive, JMJD2A Tudor inh 35.5µM*, Sfp inh -21.8%, BAZ2B inh 1.8%[0.457 µM], PLK1 PBD inh 1.3% and HP1b binding inh inconclusive.
For O=c1cc(C(F)(F)F)c2cc3c4c(c2o1)CCCN4CCC3 the results were G9a block 159.0%, JMJD2A Tudor inh 89.0%[11.4 µM], Sfp inh -6.8%, BAZ2B inh 102.3%, PLK1 PBD inh 1.19µM* and HP1b binding inh 243.4%.
Screening Cc1nc2ccccc2c(=O)n1-c1cc([N+](=O)[O-])cc([N+](=O)[O-])c1 returned G9a block 13.6%[59 µM], JMJD2A Tudor inh -7.9%, Sfp inh 19.4%, BAZ2B inh -31.9%, PLK1 PBD inh -3.0% and HP1b binding inh 38.4%.
CN(C(=O)COc1nc2ccccc2s1)c1ccccc1 was read as Sfp inh -4.5%.
For O=C(NCc1c(-n2cccc2)sc2c1CCCC2)Nc1cccc(C(F)(F)F)c1 the results were G9a block -36.5%[59 µM], JMJD2A Tudor inh -8.3%, BAZ2B inh -18.5% and HP1b binding inh 51.3%.
`CC1CCCC(C2(O)C(=O)Nc3ccccc32)C1=O` (configuration not stated) gave G9a block 1.78µM*, JMJD2A Tudor inh -5.8%, Sfp inh -11.9%, BAZ2B inh -32.8%, PLK1 PBD inh -6.3% and HP1b binding inh 4.5%.
`NC(=O)C1=CN(C2OC(COP(=O)(O)OP(=O)(O)OC[C@H]3O[C@@H](n4cnc5c(N)ncnc54)[C@H](OP(=O)(O)O)[C@H]3O)C(O)C2O)C=CC1` (some centres not stated) gave G9a block 7.8%.
For c1cncc(CNC2=NCCCCC2)c1 the results were G9a block inconclusive, JMJD2A Tudor inh -12.1%, Sfp inh 7.5%, BAZ2B inh 79.4µM*, PLK1 PBD inh -7.1% and HP1b binding inh 4.1%.
Screening CC(C)CC(CN)CC(=O)O (configuration not stated) returned G9a block -2.0%[2.33 µM] and Sfp inh 19.5%.
For Cn1cccc1/C=C1\C(=O)NC(=O)N(Cc2ccccc2)C1=O the results were G9a block inconclusive, JMJD2A Tudor inh inconclusive, Sfp inh -1.4%, BAZ2B inh 50.1µM*, PLK1 PBD inh inconclusive and HP1b binding inh inconclusive.
`CN[C@H](CC(C)C)C(=O)N[C@H]1C(=O)N[C@@H](CC(N)=O)C(=O)N[C@H]2C(=O)N[C@H]3C(=O)N[C@H](C(=O)N[C@H](C(=O)O)c4cc(O)cc(O)c4-c4cc3ccc4O)[C@H](O)c3ccc(c(Cl)c3)Oc3cc2cc(c3O[C@@H]2O[C@H](CO)[C@@H](O)[C@H](O)[C@H]2O[C@H]2C[C@](C)(N)[C@H](O)[C@H](C)O2)Oc2ccc(cc2Cl)[C@H]1O` gave G9a block 38.5%[12.7 µM].
Screening O=c1[nH]c(=O)n(Cc2ccco2)c(O)c1C=NCCN1CCOCC1 returned G9a block inconclusive, JMJD2A Tudor inh -8.9%, Sfp inh -17.2%, BAZ2B inh 6.4%, PLK1 PBD inh -17.0% and HP1b binding inh 45.9%.
`COc1ccc(CNCCc2c(C)[nH]c3ccc(OC(F)(F)F)cc23)c(OC)c1` gave G9a block 44.7µM*, JMJD2A Tudor inh 17.8µM*, Sfp inh inconclusive, BAZ2B inh 56.2µM*, PLK1 PBD inh -12.0% and HP1b binding inh inconclusive.
For Cc1ccc(NC(=O)OC(C)CNC(=O)Oc2cccc(C)c2)cc1 (configuration not stated) the results were G9a block 2.5%, JMJD2A Tudor inh -11.6%, Sfp inh 12.3%, BAZ2B inh inconclusive, PLK1 PBD inh -20.3% and HP1b binding inh 31.3%.
For O=C1NC(=O)N(Cc2ccccc2)C(=O)/C1=C\N1CCCc2ccccc21 the results were G9a block inconclusive, JMJD2A Tudor inh -31.8%, Sfp inh inconclusive, BAZ2B inh -33.2%, PLK1 PBD inh -20.0% and HP1b binding inh 15.0%.
Screening COC[C@H]([C@@H](O)[C@@H](O)C(=O)NCC[C@@H](C)c1nc(/C=C/C[C@H]2OC3(C[C@H](O)[C@H]2C)OC([C@@H](C[C@@H](O)[C@@H](C)[C@@H](O)[C@@H](C)/C=C(C)/C(C)=C/C=C/C(C)=C\C#N)OC)[C@@H](OP(=O)(O)O)C3(C)C)co1)N(C)C (some centres not stated) returned G9a block 27.1%[59 µM] and Sfp inh 16.4%.
Screening O=c1[nH]c(=O)n(-c2cccc3ccccc23)c(O)c1C=NCc1ccc2c(c1)OCO2 returned G9a block -6.4%[59 µM], JMJD2A Tudor inh -9.2%, Sfp inh 5.1%, BAZ2B inh -4.0%, PLK1 PBD inh -5.0% and HP1b binding inh 18.6%.
For O=C(O)C1Sc2[nH]c(=O)sc2C2c3cc(Cl)ccc3OC(=O)C12 (configuration not stated) the results were G9a block 28.2µM*, JMJD2A Tudor inh inconclusive, Sfp inh 50.1µM*, BAZ2B inh inconclusive, PLK1 PBD inh inconclusive and HP1b binding inh -15.6%.
Screening Cc1cc(C(=O)CS(=O)c2ccc(F)cc2)cc(C)c1OC(=O)N(C)C (configuration not stated) returned G9a block 39.8µM*, JMJD2A Tudor inh -6.9%, Sfp inh inconclusive, BAZ2B inh -12.7%, PLK1 PBD inh 11.9µM* and HP1b binding inh 34.5%.
Cn1cccc1/C=C1/C(=O)NC(=O)N(Cc2ccc(F)cc2)C1=O was read as G9a block 39.8µM*, JMJD2A Tudor inh -32.2%, Sfp inh -15.1%, BAZ2B inh 44.7µM*, PLK1 PBD inh inconclusive and HP1b binding inh 10.2%.
`CCCCNC(=O)C1CCCN(Cc2nc(-c3ccc(Cl)cc3)oc2C)C1` (configuration not stated) gave G9a block -24.3%[59 µM], JMJD2A Tudor inh -8.8%, BAZ2B inh inconclusive and HP1b binding inh 33.6%.
For O=P(C(Cl)Cl)(N1CCOCC1)N1CCOCC1 the results were G9a block -2.7%, JMJD2A Tudor inh -8.5%, Sfp inh 20.1%, BAZ2B inh 4.2%, PLK1 PBD inh -9.7% and HP1b binding inh -21.6%.
NC(N)=NOCCC(N)C(=O)O (configuration not stated) was read as G9a block 29.9µM*! and Sfp inh -0.2%.
For Cc1cccc(CNCCc2c[nH]c3ccccc23)c1 the results were JMJD2A Tudor inh inconclusive, Sfp inh -19.0%, BAZ2B inh 39.8µM*, PLK1 PBD inh 11.3% and HP1b binding inh 13.1%.
Screening O=C(CCC1CCCN(Cc2cccc3c2OCO3)C1)NCc1ccc(F)c(F)c1 (configuration not stated) returned G9a block 18.7%[12.7 µM], JMJD2A Tudor inh -6.9%, Sfp inh -6.9%, BAZ2B inh -15.4%, PLK1 PBD inh 5.9% and HP1b binding inh 57.8%.
Screening COc1cc(CNCCc2c[nH]c3ccccc23)cc(OC)c1 returned G9a block 31.6µM*, JMJD2A Tudor inh 3.55µM*, Sfp inh 1.9%, BAZ2B inh 50.1µM*, PLK1 PBD inh -11.2% and HP1b binding inh inconclusive.
